This is an account of results in PubChem BioAssay (NCI).

About 83,000 compounds went through this panel and 20% of them were active in at least one assay; those are over-represented in the sample as a whole.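 Activity criterion: percent growth below 10, measured after cells in 96-well plates were exposed to a single compound concentration for 48 hours.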 Unmarked numbers belong to inactive results. Activity calls are given as the source filed them.

What all share (assay): NCI-60 one-dose screen, 48 h (100 = growth as untreated, 0 = no growth, -100 = all killed)
Experiment [1] concerns SK-MEL-2 melanoma. The following applies: 10 µM unless noted.
Experiment [2] concerns EKVX NSCLC. The following applies: 10 µM unless noted.
Experiment [3] has as its system SN12C renal. Particulars: 10 µM unless noted.
Experiment [4] concerns UO-31 renal. Particulars: 10 µM unless noted.
For experiment [5], the system named is TK-10 renal. Particulars: 10 µM unless noted.
Experiment [6] has as its system ACHN renal. Particulars: 10 µM unless noted.
The subject of experiment [7] is A498 renal. The following applies: 10 µM unless noted.
For experiment [8], the system named is CCRF-CEM leukemia. Particulars: 10 µM unless noted.
The subject of experiment [9] is MOLT-4 leukemia. Particulars: 10 µM unless noted.
For experiment [10], the system named is SR leukemia. Particulars: 10 µM unless noted.
The subject of experiment [11] is RPMI-8226 leukemia. Particulars: 10 µM unless noted.
In experiment [12] the test system is OVCAR-8 ovarian. Particulars: 10 µM unless noted.
Experiment [13] concerns OVCAR-5 ovarian. Particulars: 10 µM unless noted.
In experiment [14] the test system is OVCAR-4 ovarian. Particulars: 10 µM unless noted.
Experiment [15] concerns SK-OV-3 ovarian. Particulars: 10 µM unless noted.
In experiment [16] the test system is IGROV1 ovarian. The following applies: 10 µM unless noted.
Experiment [17] deals with OVCAR-3 ovarian. Particulars: 10 µM unless noted.
Experiment [18] deals with HS 578T breast. Particulars: 10 µM unless noted.
For experiment [19], the system named is NCI/ADR-RES ovarian. The following applies: 10 µM unless noted.
Experiment [20] concerns CAKI-1 renal. The following applies: 10 µM.

As to `CC1=CC(=O)CC(C)(C)[C@@]1(O)/C=C/C(C)=C\C(=O)O`, the growth in experiment [1] is -52.4% (active); in [2] it was -29.6% (active); in [3] it was -15.1% (active); in [4] it was -31.6% (active); in [5] it was -25.5% (active); in [6], -7.21% (active). The growth in [7] was -72.7% (active); in [8], 0.0714% (active); in experiment [9], -9.99% (active); in experiment [10], 0.555% (active); in experiment [11], -28.4% (active); in experiment [12], -11.9% (active). Besides, the growth is -25% (active) in experiment [13]; -15.9% (active) in experiment [14]; -22% (active) in experiment [15]; -12.5% (active) in [16]; -19.5% (active) in experiment [17]; -8.17% (active) in experiment [18]. Besides, in experiment [19], the growth was -15.6% (active).

Regarding `CC[C@@](C)(NC(=O)C(C)(C)NC(=O)[C@@H](NC(=O)[C@@H]1CCCN1C(=O)C(C)(C)NC(=O)[C@H](CC(C)C)NC(=O)CNC(=O)C(C)(C)NC(=O)[C@@H](NC(=O)C(C)(C)NC(=O)[C@H](CCC(N)=O)NC(=O)[C@H](C)NC(=O)C(C)(C)NC(=O)[C@H](C)NC(=O)C(C)(C)NC(=O)[C@H](C)NC(=O)C(C)(C)NC(C)=O)C(C)C)C(C)C)C(=O)N[C@@H](CCC(N)=O)C(=O)N[C@@H](CCC(N)=O)C(=O)N[C@H](CO)CC1CCCCC1`, the growth is -21.9% [5 µM] (active) in experiment [1]; 65.6% [5 µM] in [2]; 9.8% [5 µM] (active) in experiment [3]; 91.1% [5 µM] in experiment [4]; 88.3% [5 µM] in experiment [5]; 107% [5 µM] in experiment [6]. The growth is 39.7% [5 µM] in experiment [7]; 27.4% [5 µM] in experiment [8]; 21% [5 µM] in experiment [9]; 27.7% [5 µM] in [10]; -16.2% [5 µM] (active) in experiment [11]; 87.7% [5 µM] in experiment [12]. Besides, the growth is 19.9% [5 µM] in [13]; 58% [5 µM] in experiment [14]; 18.5% [5 µM] in experiment [15]; 42.1% [5 µM] in experiment [16]; 19.2% [5 µM] in experiment [17]; 46.6% [5 µM] in [18]. In addition, the growth in experiment [19] is 101% [5 µM].

As to `O=C(Nc1cccc(Cl)c1)Nc1nc2ccc(-c3cccc4ccccc34)cc2s1`, the growth was 82.6% in experiment [1]; 56.4% in [2]; 53% in experiment [3]; 47.4% in experiment [4]; 74.7% in experiment [5]; 40.3% in experiment [6]. In addition, the growth is 37.9% in experiment [20]; 40.4% in experiment [8]; 41.5% in experiment [9]; 90% in experiment [10]; 42.9% in experiment [12]; 84% in experiment [13]. The growth in experiment [14] was 20.4%; in [15], 66.8%; in experiment [16] it was 55.2%; in experiment [17], 13.5%; in experiment [18] it was 72.9%; in [19] it was 57.5%.

Regarding `CN(C)c1ccc(/C=N/Nc2nc(N/N=C/c3ccc(N(C)C)cc3)nc(N3CCOCC3)n2)cc1`, the growth was 98.6% in experiment [1]; 95.4% in experiment [2]; 89.2% in experiment [3]; 90.7% in experiment [4]; 110% in experiment [5]; 104% in experiment [6]. For the same molecule, the growth is 96% in experiment [20]; 13.3% in experiment [8]; 96.7% in experiment [9]; -13.1% (active) in experiment [10]; 35% in experiment [11]; 99% in experiment [12]. The growth in [13] is 110%; in experiment [14], 104%; in experiment [15], 110%; in experiment [17] it was 109%; in experiment [18], 97.6%; in [19], 99.8%.

For the molecule `CCOC(=O)C1=C(C)Nc2nc3ccccc3n2C1c1cccc(Br)c1` (stereo not drawn), the growth is 89.9% in experiment [1]; 80.2% in [2]; 95.1% in experiment [3]; 73.7% in [4]; 113% in experiment [5]; 88.9% in experiment [6]. The growth is 54.5% in experiment [20]; 69.3% in experiment [9]; 25.4% in [10]; 96% in experiment [12]; 97.1% in experiment [13]; 88.9% in [14]. Further, the growth is 93.6% in experiment [15]; 77.4% in experiment [16]; 40.3% in experiment [17]; 79.1% in experiment [18]; 59% in experiment [19].

For the molecule `CC[C@H](C)[C@H]1NC(=O)[C@@H]([C@H](O)C(C)C)NC(=O)[C@@H](C)N(C)C(=O)[C@H](C)N(C)C(=O)[C@H](CC(C)C)NC(=O)[C@H](CC(C)C)N(C)C(=O)[C@H](C)N(C)C1=O`, the growth in [1] is -27% (active); in experiment [2], -4.22% (active); in [3], 2.49% (active); in experiment [4] it was 5.19% (active); in experiment [5], 1.97% (active); in experiment [6] it was 5.95% (active). For the same molecule, the growth in experiment [7] is 5.77% (active); in experiment [8], 4.88% (active); in [9] it was 1.68% (active); in experiment [10], 5.76% (active); in experiment [11] it was -13.8% (active); in experiment [12], 4.14% (active). Also, the growth is 6.87% (active) in [13]; 8.31% (active) in experiment [14]; -9.12% (active) in experiment [15]; 10.5% in experiment [16]; 6.47% (active) in experiment [17]; 5.82% (active) in experiment [18]. In addition, in experiment [19], the growth is 11.4%.

For the molecule `COc1c([C@@H](CC(C)C)OC(C)=O)ccc2c1C(=O)OCc1cc(C)cc(O)c1O2`, the growth was 22.2% in [1]; 37.6% in experiment [2]; 27.8% in experiment [3]; 32.3% in experiment [4]; 33.6% in experiment [5]; 16.1% in [6]. In addition, the growth was 61.5% in experiment [7]; 31.4% in experiment [8]; 21.3% in experiment [9]; 19.1% in experiment [10]; 27.6% in [11]; 21.2% in [12]. Also, the growth in experiment [13] is 69.4%; in experiment [14], 25.9%; in experiment [15] it was 24.3%; in experiment [16] it was 44%; in [17], 43%; in experiment [19], 12.6%.
